Molecules are shown by their SMILES.

In this assay the target is PAS domain-containing serine/threonine-protein kinase (Homo sapiens) (UniProt Q96RG2). The note with it: at 1 µM.
Chain of PAS domain-containing serine/threonine-protein kinase (Homo sapiens) (Q96RG2 whole entry, the tested form may be a part): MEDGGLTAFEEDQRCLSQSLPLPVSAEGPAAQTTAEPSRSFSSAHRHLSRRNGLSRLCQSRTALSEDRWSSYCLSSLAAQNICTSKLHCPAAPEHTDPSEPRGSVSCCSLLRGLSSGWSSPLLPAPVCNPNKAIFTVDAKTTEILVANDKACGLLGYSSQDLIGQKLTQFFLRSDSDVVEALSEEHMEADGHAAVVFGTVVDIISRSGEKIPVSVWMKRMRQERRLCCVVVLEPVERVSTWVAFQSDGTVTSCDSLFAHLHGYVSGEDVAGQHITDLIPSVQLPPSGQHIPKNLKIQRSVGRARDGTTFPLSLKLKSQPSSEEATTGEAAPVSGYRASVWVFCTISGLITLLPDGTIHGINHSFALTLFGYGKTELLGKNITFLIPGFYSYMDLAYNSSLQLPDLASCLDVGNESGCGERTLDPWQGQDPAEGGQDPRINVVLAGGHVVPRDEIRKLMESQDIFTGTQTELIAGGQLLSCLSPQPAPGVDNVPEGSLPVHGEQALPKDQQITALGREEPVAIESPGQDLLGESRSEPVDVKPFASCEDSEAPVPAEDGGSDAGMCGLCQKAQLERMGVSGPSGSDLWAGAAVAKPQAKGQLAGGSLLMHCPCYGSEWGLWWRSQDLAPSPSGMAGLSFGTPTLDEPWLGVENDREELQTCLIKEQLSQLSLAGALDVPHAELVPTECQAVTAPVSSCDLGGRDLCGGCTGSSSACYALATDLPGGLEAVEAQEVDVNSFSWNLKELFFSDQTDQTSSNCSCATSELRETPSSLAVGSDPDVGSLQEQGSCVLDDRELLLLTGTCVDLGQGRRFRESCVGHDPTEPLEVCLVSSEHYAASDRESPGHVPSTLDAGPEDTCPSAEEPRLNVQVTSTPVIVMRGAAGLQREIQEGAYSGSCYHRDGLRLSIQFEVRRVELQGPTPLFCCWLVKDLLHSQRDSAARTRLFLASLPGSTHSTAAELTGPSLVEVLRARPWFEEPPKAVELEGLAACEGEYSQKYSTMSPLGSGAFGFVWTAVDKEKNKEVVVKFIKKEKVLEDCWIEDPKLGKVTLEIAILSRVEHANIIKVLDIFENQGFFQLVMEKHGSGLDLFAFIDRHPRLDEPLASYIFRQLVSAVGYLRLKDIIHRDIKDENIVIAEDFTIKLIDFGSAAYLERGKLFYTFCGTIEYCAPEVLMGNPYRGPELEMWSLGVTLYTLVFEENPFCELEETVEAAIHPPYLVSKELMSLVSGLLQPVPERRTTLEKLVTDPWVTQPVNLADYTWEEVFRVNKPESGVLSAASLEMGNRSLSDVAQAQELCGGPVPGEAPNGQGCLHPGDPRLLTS
Regarding `O=C1NC(=O)c2c1c1c3ccccc3[nH]c1c1[nH]c3cc(Br)ccc3c21`, the residual activity turned out to be 89%.

On to `Nc1ncnc2[nH]nc(Nc3ccc(F)cc3)c12`, for which the residual activity came to 92%.

With `O=Nc1c(-c2c(O)[nH]c3ccccc23)[nH]c2ccccc12`, the residual activity is 112%.

Consider `NC(=O)c1ccc2[nH]c(-c3ccc(Oc4ccc(Cl)cc4)cc3)nc2c1`, for which the residual activity came out at 134%.

Take `O=C(Nc1cccc(Nc2cc(Nc3cccc(C(F)(F)F)c3)ncn2)c1)C1CC1`: the residual activity is 92%.

Turning to `CCCC(=O)Oc1ccc2[nH]c(C(=O)c3cc4ccccc4[nH]3)cc2c1`, the residual activity was 122%.

With `Nc1ncnc2c1c(-c1ccc(Oc3ccccc3)cc1)cn2C1CCCC1`, the residual activity was found to be 108%.

Regarding `Cn1sc(=O)n(Cc2ccccc2)c1=O`, the residual activity turned out to be 100%.

As to `Cn1cnc2cc3c(Nc4cccc(Br)c4)ncnc3cc21`, the residual activity is 82%.

`COc1ccc(C(=O)Nc2sc3c(c2C(N)=O)CCCC3)cc1OC`: the residual activity stood at 95%.

For `COc1ccc(-c2cnc3c(-c4ccsc4)cnn3c2)cc1`, the residual activity stood at 138%.

On to `Cc1nc2cc3nc(-c4cccs4)cnc3cc2n1C`, for which the residual activity is 98%.

Regarding `O=C1NC(=O)/C(=C/c2ccc3c(c2)OC(F)(F)O3)S1`, the residual activity stood at 81%.

Take `CN(C)CCCn1cc(C2=C(c3c[nH]c4ccccc34)C(=O)NC2=O)c2ccccc21`: the residual activity is 74%.

In the case of `CC(C)(C)n1nc(Cc2cccc3ccccc23)c2c(N)ncnc21`, the residual activity was determined as 116%.

For the compound `CC(C)N(CCC(=O)c1ccc2ccccc2c1)Cc1ccccc1`, the residual activity is 126%.

For the compound `O=c1c(-c2ccc(F)cc2)c(-c2ccncc2)[nH]n1-c1ccc(Cl)cc1`, the residual activity came out at 135%.

For `Nc1nccc(-c2c(-c3ccc(F)cc3)ncn2C2CCNCC2)n1`, the residual activity came to 129%.

Turning to `Oc1ccc(Nc2nc(-c3ccc(Cl)cc3)cs2)cc1`, the residual activity is 147%.

Consider `O=C1Nc2ccccc2/C1=C1/Nc2ccccc2/C1=N\OCCC(O)CO` (centres undefined), for which the residual activity was 140%.

With `O=C1Nc2ccccc2/C1=C\c1c(Cl)[nH]c2ccccc12`, the residual activity was 99%.

`c1ccc2c(-c3ccncc3)c[nH]c2c1`: the residual activity came to 99%.

Consider `COc1ccc(OC)c2c(=S)c3ccccc3[nH]c12`, for which the residual activity is 108%.

Turning to `Oc1ccc(-c2nc(-c3ccc(F)cc3)c(-c3ccncc3)[nH]2)cc1`, the residual activity worked out at 92%.

With `O=S(=O)(c1cccc2cnccc12)N1CCCNCC1`, the residual activity was found to be 83%.

`N#CC(C#N)=C(N)/C(C#N)=C/c1ccc(O)cc1`: the residual activity came out at 99%.

`CCCCc1c(-c2ccc(O)cc2)[nH]c2nccnc12`: the residual activity was 146%.

With `O=C1NC(=O)c2cc(Nc3ccc(F)cc3)c(Nc3ccc(F)cc3)cc21`, the residual activity is 105%.

Take `CCCCc1c(-c2ccc(OC)cc2)[nH]c2nccnc12`: the residual activity was 102%.

As to `O=[N+]([O-])c1ccc(-c2nc(-c3ccc(F)cc3)c(-c3ccncc3)[nH]2)cc1`, the residual activity came out at 126%.

Consider `Cc1ccc(NC2=CC(=O)c3sc(C)nc3C2=O)cc1`, for which the residual activity was determined as 81%.

As for `CCOC(=O)c1c(C)[nH]c(/C=C2\C(=O)Nc3ccccc32)c1C`, the residual activity worked out at 93%.

As to `COc1cc2nccc(Oc3ccc(NC(=O)Nc4cc(C)on4)c(Cl)c3)c2cc1OC`, the residual activity amounted to 100%.

Turning to `c1ccc(-c2cnc(Nc3ccc(OCCN4CCCC4)cc3)s2)cc1`, the residual activity was determined as 81%.

Consider `Cn1c2ccccc2c2c3c(c4c5ccccc5n(CCC#N)c4c21)CNC3=O`, for which the residual activity was found to be 93%.

For the compound `N#C/C(=C(\N)Sc1ccc(N)cc1)c1ccccc1C(F)(F)F`, the residual activity amounted to 122%.

In the case of `O=C(NC(NC(=S)Nc1ccc(F)c([N+](=O)[O-])c1)C(Cl)(Cl)Cl)C(c1ccccc1)c1ccccc1` (centres undefined), the residual activity turned out to be 103%.

Consider `CC(C)c1nn(-c2c(Cl)cccc2Cl)c2nc(Cc3ccc(OCCO)cc3)[nH]c(=O)c12`, for which the residual activity came to 142%.

Consider `CCN(CC)CCCCN1c2ccccc2Oc2ccc(Cl)cc21`, for which the residual activity amounted to 88%.

A word on the residual activity: it is the signal under treatment as a percentage of the control signal.

The values above are taken from ChEMBL document CHEMBL2218924, “A broad activity screen in support of a chemogenomic map for kinase signalling research and drug discovery” (Biochem J, 2013).
